This is an account of results in publication doi:10.1101/2024.03.05.583629.

The target of this experiment is pT7_6His-AlfaTag-HOXD13 (human, UniProt P35453 263-343). As to the kind of experiment: PADIT-seq. As to conditions: dsDNA, one strand shown.
Sequence of pT7_6His-AlfaTag-HOXD13 (P35453 263-343): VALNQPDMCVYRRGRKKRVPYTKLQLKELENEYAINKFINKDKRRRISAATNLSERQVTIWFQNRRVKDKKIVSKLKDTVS

For the sequence “CTCGAGGATATCAAGATCTGGCCTCGGCTTTTTAAGTGGAACCTCTAGCTAGCCGACTCACTATAGGGATAATCGCCCTGAGCAAAGACC”, the binding signal worked out at 1.17 ± 0.094 log2FC.
In the case of “CTCGAGGATATCAAGATCTGGCCTCGGCTGATGGGCGGGAACCTCTAGCTAGCCGACTCACTATAGGGATAATCGCCCTGAGCAAAGACC” it was -0.976 ± 0.109 log2FC.
Consider “CTCGAGGATATCAAGATCTGGCCTCGGCCGCCCAACTGGAACCTCTAGCTAGCCGACTCACTATAGGGATAATCGCCCTGAGCAAAGACC”, for which the binding signal is -1.02 ± 0.119 log2FC.
As for “CTCGAGGATATCAAGATCTGGCCTCGGCCAATTAAAAGGAACCTCTAGCTAGCCGACTCACTATAGGGATAATCGCCCTGAGCAAAGACC”, the figure is 2.77 ± 0.0792 log2FC; as for “CTCGAGGATATCAAGATCTGGCCTCGGCATTTTATTCGGAACCTCTAGCTAGCCGACTCACTATAGGGATAATCGCCCTGAGCAAAGACC”, 1.83 ± 0.0742 log2FC.
Consider “CTCGAGGATATCAAGATCTGGCCTCGGCGGACCACGCGGAACCTCTAGCTAGCCGACTCACTATAGGGATAATCGCCCTGAGCAAAGACC”, for which the binding signal is -0.846 ± 0.11 log2FC.
In turn, “CTCGAGGATATCAAGATCTGGCCTCGGCCGCCCAGCAGGAACCTCTAGCTAGCCGACTCACTATAGGGATAATCGCCCTGAGCAAAGACC” had a binding signal of -0.927 ± 0.127 log2FC.
As for “CTCGAGGATATCAAGATCTGGCCTCGGCCTTTTATGGGGAACCTCTAGCTAGCCGACTCACTATAGGGATAATCGCCCTGAGCAAAGACC”, the figure is 3.37 ± 0.0902 log2FC.
In the case of “CTCGAGGATATCAAGATCTGGCCTCGGCTTTATAAAAGGAACCTCTAGCTAGCCGACTCACTATAGGGATAATCGCCCTGAGCAAAGACC” it was 2.35 ± 0.0828 log2FC; in that of “CTCGAGGATATCAAGATCTGGCCTCGGCCTTTTATTCGGAACCTCTAGCTAGCCGACTCACTATAGGGATAATCGCCCTGAGCAAAGACC”, 1.67 ± 0.077 log2FC.
As for “CTCGAGGATATCAAGATCTGGCCTCGGCAAAATAAAAGGAACCTCTAGCTAGCCGACTCACTATAGGGATAATCGCCCTGAGCAAAGACC”, the figure is 1.46 ± 0.0905 log2FC; as for “CTCGAGGATATCAAGATCTGGCCTCGGCCTTTTACCAGGAACCTCTAGCTAGCCGACTCACTATAGGGATAATCGCCCTGAGCAAAGACC”, 0.296 ± 0.0912 log2FC; as for “CTCGAGGATATCAAGATCTGGCCTCGGCATTTTATGCGGAACCTCTAGCTAGCCGACTCACTATAGGGATAATCGCCCTGAGCAAAGACC”, 2.23 ± 0.0779 log2FC.
For the sequence “CTCGAGGATATCAAGATCTGGCCTCGGCGAGCTAAAAGGAACCTCTAGCTAGCCGACTCACTATAGGGATAATCGCCCTGAGCAAAGACC”, the binding signal was -0.842 ± 0.11 log2FC.
Consider “CTCGAGGATATCAAGATCTGGCCTCGGCGGTCTAAAAGGAACCTCTAGCTAGCCGACTCACTATAGGGATAATCGCCCTGAGCAAAGACC”, for which the binding signal was -0.664 ± 0.0879 log2FC.
As for “CTCGAGGATATCAAGATCTGGCCTCGGCCATGTAAAAGGAACCTCTAGCTAGCCGACTCACTATAGGGATAATCGCCCTGAGCAAAGACC”, the figure is 1.41 ± 0.0975 log2FC.
As for “CTCGAGGATATCAAGATCTGGCCTCGGCGCGCATGCGGGAACCTCTAGCTAGCCGACTCACTATAGGGATAATCGCCCTGAGCAAAGACC”, the figure is -0.957 ± 0.123 log2FC.
In the case of “CTCGAGGATATCAAGATCTGGCCTCGGCCCGCTAAAAGGAACCTCTAGCTAGCCGACTCACTATAGGGATAATCGCCCTGAGCAAAGACC” it was -0.398 ± 0.11 log2FC; in that of “CTCGAGGATATCAAGATCTGGCCTCGGCTAAATAAAAGGAACCTCTAGCTAGCCGACTCACTATAGGGATAATCGCCCTGAGCAAAGACC”, 1.68 ± 0.0988 log2FC; in that of “CTCGAGGATATCAAGATCTGGCCTCGGCATTTTAGGCGGAACCTCTAGCTAGCCGACTCACTATAGGGATAATCGCCCTGAGCAAAGACC”, -0.396 ± 0.116 log2FC.
With “CTCGAGGATATCAAGATCTGGCCTCGGCGTCTTAAAAGGAACCTCTAGCTAGCCGACTCACTATAGGGATAATCGCCCTGAGCAAAGACC”, the binding signal stood at 1.44 ± 0.067 log2FC.
In the case of “CTCGAGGATATCAAGATCTGGCCTCGGCCGCGTGCGCGGAACCTCTAGCTAGCCGACTCACTATAGGGATAATCGCCCTGAGCAAAGACC” it was -0.99 ± 0.127 log2FC; in that of “CTCGAGGATATCAAGATCTGGCCTCGGCATTTTAACCGGAACCTCTAGCTAGCCGACTCACTATAGGGATAATCGCCCTGAGCAAAGACC”, 1.17 ± 0.0785 log2FC; in that of “CTCGAGGATATCAAGATCTGGCCTCGGCACGGTAAAAGGAACCTCTAGCTAGCCGACTCACTATAGGGATAATCGCCCTGAGCAAAGACC”, 0.528 ± 0.077 log2FC.
In the case of “CTCGAGGATATCAAGATCTGGCCTCGGCCTCTTAAAAGGAACCTCTAGCTAGCCGACTCACTATAGGGATAATCGCCCTGAGCAAAGACC” it was 2.2 ± 0.0925 log2FC; in that of “CTCGAGGATATCAAGATCTGGCCTCGGCATCGTAAAAGGAACCTCTAGCTAGCCGACTCACTATAGGGATAATCGCCCTGAGCAAAGACC”, 2.79 ± 0.0886 log2FC.
